# Data published in the supplement of paper PMC3334620.
# In all, about 33,000 sequences were measured (“E-score (-0.5 to 0.5)”: median about -0.036, highest 2% from about 0.37 on). The entries come from a sample that favours the highest values as a whole.
# Target: T1, Yer064c (UniProt P40041)
# T1 sequence: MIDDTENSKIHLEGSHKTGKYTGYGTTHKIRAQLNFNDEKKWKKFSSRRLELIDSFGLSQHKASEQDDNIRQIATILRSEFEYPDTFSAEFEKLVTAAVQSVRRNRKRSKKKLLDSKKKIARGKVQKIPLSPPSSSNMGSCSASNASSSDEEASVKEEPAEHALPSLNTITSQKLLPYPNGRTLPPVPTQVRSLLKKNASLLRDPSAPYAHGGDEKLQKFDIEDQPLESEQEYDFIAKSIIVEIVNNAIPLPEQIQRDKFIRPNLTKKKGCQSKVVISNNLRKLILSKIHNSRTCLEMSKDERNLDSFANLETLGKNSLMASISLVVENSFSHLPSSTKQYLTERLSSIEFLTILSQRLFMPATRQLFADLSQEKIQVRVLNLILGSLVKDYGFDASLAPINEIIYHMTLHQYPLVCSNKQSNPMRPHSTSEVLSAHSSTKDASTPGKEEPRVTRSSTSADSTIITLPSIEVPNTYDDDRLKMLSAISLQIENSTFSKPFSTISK
# Test: PBM E-score (8-mer binding enrichment) (E-score (-0.5 to 0.5)); higher = stronger / more preferred TF binding
# Details: protein concentration: 200 nM; construct: GST-full length
# Method: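 Universal 'all 10-mer' protein binding microarrays (Agilent AMADID 015681) probed with GST-tagged S. cerevisiae TFs (full-length or DBD) made by in vitro transcription/translation (PURExpress), about 100-200 nM. Bound TF was detected with fluorescent anti-GST. Each ungapped 8-mer (which stands for itself and its reverse complement) is scored by the PBM enrichment score (E-score), a modified Wilcoxon-Mann-Whitney statistic from -0.5 to +0.5, computed with the Universal PBM Analysis Suite. Scale: above 0.35 generally sequence-specific binding.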
row,Sequence,PBM E-score
1,AACGTATT,-0.12
2,AGAGTCGC,0.396
3,GGTAATCA,0.433
4,CAGACTGC,0.0507
5,AGCGACTA,0.391
6,GAGACTAC,0.36
7,ACTAACAC,0.315
8,AACGGGAT,-0.185
9,CGCCCGAC,-0.0703
10,AGAGTCAT,0.492
11,CATGATTA,0.453
12,AGCGAATA,0.0298
13,ATGTAGTG,0.0118
14,CGTCAGTA,0.0514
15,CCAGAATC,0.0913
16,AGACTGCA,0.201
17,CATAGGCC,-0.158
18,AGTGACAA,0.0598
19,CAAAGCCG,-0.176
20,CCTTTATC,-0.243
21,AACTTTGC,-0.113
22,GAGAGTAA,0.0863
23,CTACTAAA,0.00127
24,TGGTCAAA,-0.0461
25,CCGGATTA,-0.0124

row,Sequence,PBM E-score
1,ACTTACAT,-0.0151
2,CACCTAGG,0.0188
3,ATTGATTC,0.301
4,AGTCAACG,0.443
5,ACGAATCA,0.404
6,AGTCACAC,0.477
7,CGTCTTTC,-0.108
8,CTATCGGC,-0.0556
9,TATCACCA,-0.0277
10,AAACCGGC,-0.0714
11,CTGCGGAC,-0.0565
12,TCAGTCAA,0.348
13,AGACTAAC,0.413
14,CTGTGGAA,0.0224
15,CAGTAAAG,0.0694
16,CGCAGTCC,0.134
17,CATAATCC,-0.0164
18,ACGGCCTG,-0.12
19,GATCGTAA,-0.068
20,ACGAGTAG,0.039
21,GACTATGA,0.435
22,AAGTAGTA,0.0556
23,AATCAAAT,0.23
24,AACCTATA,0.0106
25,AAGACTTA,0.33

row,Sequence,PBM E-score
1,ACGATCCG,-0.0916
2,CCTGAGTA,0.234
3,CAACACAG,0.0802
4,CAAGAGTG,-0.108
5,ATTCATTC,0.122
6,GGTACTTA,-0.0396
7,TACTTCTA,0.0324
8,AACTCCAA,0.0471
9,CTATCATC,-0.0157
10,ACACGTGC,-0.0356
11,ATCCGGGA,-0.104
12,AGTCACAT,0.469
13,TAGAGAGA,0.0957
14,ATTTAGTG,0.127
15,ATGATACA,0.246
16,GACTCGCC,0.371
17,AGTGACTG,0.403
18,CTGGGGAC,-0.0825
19,AATCCAGC,-0.149
20,CTTCAGGA,0.00919
21,ATGAATCC,0.253
22,ACTGAGTC,0.477
23,GAATAGTA,-0.0424
24,CCGACTTC,-0.0761
25,GAGTACCA,0.252

row,Sequence,PBM E-score
1,GGGTATAA,-0.108
2,ACGGCCAG,-0.206
3,CACTCTAA,0.149
4,AAGTCAGC,0.422
5,AAAAACCC,-0.204
6,CATGAATC,0.423
7,AGTGAGTC,0.474
8,ATTTTTCG,0.00581
9,AACTAATC,0.15
10,GGATTCCA,0.0871
11,CTAGCACA,-0.147
12,GACCTGTA,-0.193
13,AACTCCGC,-0.0186
14,GAGTACTC,0.381
15,CCCGCCCC,-0.223
16,GTTCAAGA,0.0547
17,GCGGACCA,-0.0691
18,AGAGTCGA,0.291
19,GGCCTGTA,-0.386
20,AGACCAGG,-0.166
21,GGAGTCAC,0.485
22,AAACGATG,-0.0198
23,ATGGATGG,-0.0396
24,CGTCACAC,-0.155
25,ACCTGACG,-0.192

row,Sequence,PBM E-score
1,GGTGATGA,0.191
2,CATCTCGC,0.0122
3,AGATTCGC,-0.0217
4,ACAGAGTA,0.0495
5,ACTAGTCT,0.345
6,CCTCATAG,-0.00122
7,CGTCAACG,0.0184
8,ATAATCAG,0.33
9,ACACATCG,0.158
10,AGTCAGTC,0.442
11,ATGGGGCG,-0.111
12,AAGTCATC,0.471
13,AGTTAGCC,0.127
14,AGAGAACA,-0.0209
15,AGAGGCGG,-0.16
16,CCTGAGTC,0.461
17,AGTACCAC,0.0908
18,AGGTAGTG,-0.0767
19,ACGTAGTG,-0.132
20,CATCCACC,-0.0348
21,TATGAATA,0.0885
22,AGTCGTCG,0.375
23,CCGCGTTC,-0.274
24,CGGATTAA,0.208
25,TACTTATA,0.116

row,Sequence,PBM E-score
1,AACTACTA,-0.0232
2,GTAAGTCA,0.448
3,GAAGCGTA,-0.151
4,GTCACGAA,0.106
5,AGCTACCA,0.0223
6,ATAAAGAC,0.196
7,GTAGAAAC,-0.119
8,GCTGAGTA,0.212
9,ACGGTACG,0.0345
10,CGAGTCGA,0.271
11,ATGACGTA,0.0562
12,CAGTCGGA,0.118
13,AACGAGAC,0.0315
14,AATCAAGT,0.268
15,ACAGGGAG,-0.0887
16,AAACACCT,0.129
17,ATGAGGGG,-0.125
18,CGAAATCA,0.309
19,GCTAATTA,0.0849
20,AAGCAGCA,-0.264
21,GCGAGCCC,-0.21
22,AGAGTCAA,0.436
23,ACTAGTCA,0.456
24,CACAGTCA,0.411
25,CCTGTGCA,-0.146

row,Sequence,PBM E-score
1,AGAGAACT,-0.0782
2,CCACTCTA,0.0684
3,AGCGGTCA,-0.0499
4,GATCACGC,0.18
5,GATGATTA,0.47
6,GGGATTCA,0.147
7,ATCGCAGA,0.0583
8,CGACTAAA,0.41
9,AATGACTA,0.487
10,TAAGTCAA,0.344
11,ATGGTTAA,0.391
12,AACTTTGG,-0.0438
13,AATCACTC,0.385
14,AGATAGTG,0.0368
15,AGTCGTGA,0.375
16,AGCATTAA,0.0916
17,AAATCAGC,0.227
18,AAAGAGTC,0.437
19,ACTATCTC,0.212
20,CAGATTAA,0.183
21,CTCTCCAC,-0.0601
22,GTCATGAC,0.432
